Compound activity: PubChem BioAssay, several laboratories
Sampled rows, rich in hits. Any-hit rate of the full collection: about 2.6%.
TWEAK Fn14 block: inhibitors of TWEAK-Fn14 interaction signaling; TWEAK-stimulated Fn14 reporter cells, luciferase luminescence, 8 h; inhibition, % at 10 µM; 360,000 compounds, 2% hits; AID 1159606; in the data active means inhibition above about 50%
TROY signal inh: TROY signaling inhibition | Q293 LMP1-TROYcd NF-kB luciferase reporter, 4 h | inhibition, % at 10 µM | 360,000 compounds, 0.98% hits;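 active means compounds whose plate-normalised and pattern-corrected inhibition of the luciferase reporter signal at the single screening dose is 50% or more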
CF NFkB block: inhibitors of cystic fibrosis induced NF-kB. 360,000 compounds, 0.86% hits. inhibition, % at 5 µM. KKLEB NF-kB-GFP reporter, PAF-induced, GFP fluorescence overnight;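 active means at least 50% inhibition at 5 µM, scaled per plate between neutral and stimulator controls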;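 further: PAF is a Pseudomonas aeruginosa culture filtrate used as stimulus; plate controls were PAF-stimulated DMSO wells for no effect and unstimulated DMSO wells for full effect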
LGR2 inh: Drosophila LGR2 receptor signaling inhibition. HEK293 LGR2, CRE-luciferase, bursicon-stimulated, 4 h. inhibition, % at 9.99 µM. 380,000 compounds, 0.35% hits. AID 720647;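 active means drop in luminescence signal, shown as inhibition above about 50% in the replicate tests, limit read from the data, passing the limit was not always enough; inconclusive means probably only some replicates passing the limit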;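 further: agonist challenge used bursicon conditioned medium at about half maximal strength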
EWS-Fli block: EWS/Fli transcriptional activity inhibition. A673 NR0B1-luciferase reporter, viability-normalised. inhibition, % at 12.6 µM. 350,000 compounds, 0.67% hits. AID 651661;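 active means mean inhibition of at least 50% after viability correction, with every replicate also passing that limit; inconclusive means mean reaches 50% but only one of two replicates passes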;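 further: firefly luciferase signal divided by Alamar Blue viability fluorescence both relative to DMSO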
KKLEB cytotox: counter-screen for CF NF-kB inhibitors: cytotoxicity; KKLEB CF airway cells viability, ATPlite luminescence, overnight; active compounds read low; cells stimulated with P. aeruginosa culture filtrate; activity change (cytotoxicity), % at 5 µM; 360,000 compounds, 0.36% hits; AID 602141;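 active means corrected activity change at or below -50% at 5 µM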
Numbers without * were called inactive; ? = inconclusive; / = no result given.

SMILES	TWEAK Fn14 block	TROY signal inh	CF NFkB block	LGR2 inh	EWS-Fli block	KKLEB cytotox
C#Cc1cccc(Nc2nc(NCCOC)nc3ccsc23)c1	36	18	19	-7	10	-9
CCCN1[C@H](C(=O)OC)[C@@H](CO)[C@@H]2Cn3c(ccc(-c4ccncc4)c3=O)[C@@H]21	/	/	/	-9	-1	/
C[C@H]1C[C@H]2[C@@H]3CCC4=CC(=O)C=C[C@]4(C)[C@@]3(F)[C@@H](O)C[C@]2(C)[C@@]1(O)C(=O)CO	-17	27	68*	14	-5	20
CCOc1ccc(OCC(=O)Nc2nccs2)cc1	85*	65*	-2	/	/	-9
CC(C)NC(=O)N(C)C[C@@H]1Oc2c(NC(=O)Nc3ccccc3)cccc2C(=O)N([C@@H](C)CO)C[C@@H]1C	/	/	/	-7	-11	/
Cc1cc(NC(=O)/C=C/c2cccc(Cl)c2)n(-c2nc3ccccc3[nH]2)n1	34	-25	54*	23	/	-56*
COc1ccc(-c2cn[nH]c2-c2ccc(OCc3ccc([N+](=O)[O-])cc3)cc2O)cc1OC	83*	50	36	-25	24	-10
O=C1C=C(c2ccc3ncccc3c2)C[C@@H](c2ccc3c(c2)OCO3)C1	-1	23	32	2	63*	-15
CCC(=O)Nc1ccc2c(c1)C(=O)N(C)C[C@@H](OC)[C@@H](C)CN(CC1CC1)[C@@H](C)CO2	/	/	/	-1	4	/
COc1ccc(S(=O)(=O)Nc2cccc3c2O[C@@H](CN(C)S(=O)(=O)c2ccc(Cl)cc2)[C@@H](C)CN([C@H](C)CO)C3=O)cc1	/	/	/	-13	-13	/
Cc1ccccc1Nc1nc(N)nc(CSc2nc3ccccc3c(=O)n2C)n1	66*	44	9	15	/	-12
COc1ccc(NC(=O)N2CCCC(c3nc(-c4ccc(C(C)C)cc4)no3)C2)cc1 (stereo not given)	59*	69*	-23	/	/	5
COc1ccc(NC(=O)N2C[C@H](O)COC[C@H]3O[C@H](CC(=O)N4CCOCC4)CC[C@@H]32)cc1	/	/	/	5	-12	/
Cc1ccc(S(=O)(=O)Nc2ccc(Cl)cc2)cc1NC(=O)Cn1cnc2c1c(=O)n(C)c(=O)n2C	89*	43	-4	-7	/	-14
O=C(NCC[C@H]1CC[C@@H](NS(=O)(=O)c2ccc(Cl)cc2)[C@@H](CO)O1)c1ccccc1F	/	/	/	6	-5	/
CC(=O)c1c(C)[nH]c(C(=O)Nc2cccc(C)n2)c1C	53*	-1	-92	-6	12	12
Cc1noc(C)c1NC(=O)Nc1ccc2c(c1)CC(=O)N([C@H](C)CO)C[C@@H](C)[C@H](CN(C)Cc1ccc3c(c1)OCO3)O2	/	/	/	-25	2	/
CCc1ccc2oc(-c3ccc(OC)cc3)cc(=Nc3c(C)n(C)n(-c4ccccc4)c3=O)c2c1	75*	55*	-34	83*	44	-6
Oc1ccccc1C1SC(c2ccccc2O)SC(c2ccccc2O)S1 (stereo not given)	51*	81*	91*	10	18	-88*
O=C(C[C@H]1CC[C@H]2[C@@H](COC[C@H](O)CN2Cc2ccc3c(c2)OCO3)O1)Nc1ccc(-c2ccccc2)cc1	/	/	/	-25	21	/
CCCNC(=O)Nc1ccc2c(c1)OC[C@@H](C)N(C(=O)C1CCOCC1)C[C@@H](C)[C@@H](OC)CN(C)C2=O	/	/	/	9	12	/
CC(C)C#Cc1ccc2c(c1)O[C@@H](CN(C)S(C)(=O)=O)[C@H](C)CN([C@H](C)CO)S2(=O)=O	/	/	/	9	12	/
O=C(Nc1ccc(Cl)c([N+](=O)[O-])c1)C(Sc1ccccc1)c1ccccc1 (stereo not given)	94*	55*	50	45	10	-8
CCOc1ccc(N(CC(=O)Nc2c(C)cccc2C)S(=O)(=O)c2c(C)[nH]c(=O)[nH]c2=O)cc1	80*	12	27	4	-9	-2
CC(=O)Nc1cc(C(=O)NCc2ccco2)ccc1Sc1ccc(Cl)cc1	5	14	-1	/	-13	2
SMILES	TWEAK Fn14 block	TROY signal inh	CF NFkB block	LGR2 inh	EWS-Fli block	KKLEB cytotox
O=C(C1CCCCC1)N1CCN=C1SCc1cccc([N+](=O)[O-])c1	54*	26	26	45	15	-7
Cc1sc2ncnc(N3CCC(C(=O)N(C)CC(=O)Nc4ccc(Cl)c(C(F)(F)F)c4)CC3)c2c1C	51*	58*	49	-15	28	-26
Cn1nnnc1Sc1ncnc2scc(-c3cc4ccccc4o3)c12	103*	76*	83*	106*	12	-86*
CN(C)CCCNC(=O)C[C@H]1CC[C@@H]2[C@H](COC[C@@H](O)CN2C(=O)c2ccncc2)O1	/	/	/	-1	2	/
O=C(Nc1nc2ccccc2s1)c1cnccn1	56*	12	-26	/	/	12
Cc1ccc(S(=O)(=O)N2[C@@H]3CNC[C@H]2C3c2ccc(-c3ccccc3C)cc2)cc1 (stereo not given in full)	/	/	/	-7	14	/
Cn1cnc([N+](=O)[O-])c1Oc1cccc2ccccc12	50*	26	32	21	/	2
CCNC(=O)C[C@@H]1CC[C@@H]2[C@H](COc3ccc(NC(=O)C4CCOCC4)cc3C(=O)N2C)O1	/	/	/	-1	-7	/
COC1=CC(=O)c2nc(Cl)ccc2C1=O	94*	3	83*	80*	40	-91*
CN(C)CCOc1ccc(-c2c(-c3ccccc3)sc3ccccc23)cc1	-32	16	82*	12	41	-89*
CO[C@H]1CN(C)C(=O)c2cc(NS(=O)(=O)c3cccc(Cl)c3)ccc2OC[C@H](C)NC[C@H]1C	/	/	/	8	-3	/
N#Cc1cc2c(nc1SC1CC(=O)N(c3ccccc3)C1=O)CCC2 (stereo not given)	100*	83*	9	/	/	-4
C[n+]1c(/C=C/c2ccc3c(c2)OCO3)ccc2ccccc21	82*	81*	6	-24	-12	-3
COc1cccc(/C=C/C(=O)Nc2ccc3c(c2)OCCO3)c1OC	-25	8	-9	61*	7	-32
FC(F)(F)c1cccc(N2CCN(c3ccc4nnc(-c5ccccc5)n4n3)CC2)c1	-28	-9	-7	/	/	-4
O=C(CCc1ccc(CCC(=O)c2cccs2)s1)c1cccs1	-14	-52	6	/	/	8
C[C@@H]1CN([C@H](C)CO)C(=O)c2cccc(NS(=O)(=O)c3cn(C)cn3)c2O[C@H]1CN(C)Cc1ccc(-c2ccccc2)cc1	/	/	/	-16	-1	/
CCC(=O)N1CC2(C1)[C@@H](c1ccccc1)[C@@H](CO)N2C(=O)NC(C)C	/	/	/	0	1	/
